Screening results: PubChem, National Center for Advancing Translational Sciences (NCATS)
ALOX12 inhib: qHTS Assay for Inhibitors of 12-hLO (12-human lipoxygenase) | purified 12-hLO, xylenol orange hydroperoxide absorbance | Potency, µM (series often up to 57.1 µM), for inactives: at the top dose activity change, negative = inhibition, hits mostly inhibitors | actives 0.12% (n = 150,000); also: nearly all actives have a fitted effect of over 55% in size
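Hydroperoxide output read as Fe(III)-xylenol orange absorbance, 573-to-405 nm ratio, after 30 min reaction with 40 uM arachidonic acid. Enzyme: 150 nM purified human 12hLO, 15 min compound preincubation; 25 mM Hepes pH 7.0, room temperature.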
HPGD inh: qHTS Assay for Inhibitors of HPGD (15-Hydroxyprostaglandin Dehydrogenase); 15-hydroxyprostaglandin dehydrogenase [NAD(+)] (Homo sapiens), P15428; purified HPGD, NADH fluorescence kinetic, PGE2 substrate; Potency, µM, without a hit: top-dose activity change, negative = inhibition, most hits filed as inhibitors; actives 4.3% (n = 150,000); AID 894, 2007; active = well fitted inhibition curve with a large enough effect, not every such curve was filed as active; inconclusive = small, poorly fitted or top-dose-only effect, or another doubt; inactive = no such curve, though single readings can be large or run the other way
Target sequence (P15428 whole entry, looked up): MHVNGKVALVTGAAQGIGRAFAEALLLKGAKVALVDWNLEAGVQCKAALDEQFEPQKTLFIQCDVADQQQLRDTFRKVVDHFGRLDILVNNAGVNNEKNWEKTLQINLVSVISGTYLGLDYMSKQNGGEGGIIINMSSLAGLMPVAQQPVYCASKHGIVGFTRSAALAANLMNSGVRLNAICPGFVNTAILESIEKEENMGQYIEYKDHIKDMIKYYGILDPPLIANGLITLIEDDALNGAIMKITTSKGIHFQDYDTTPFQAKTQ
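NADH formation kinetics: reaction with 30 uM PGE2 and 1 mM NAD+ (final), 20 nM enzyme, Tris-HCl pH 8 with Tween 20, after 15 min compound preincubation at room temperature. Fluorescence change, last versus first of five reads.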
p53ts 39C kill: qHTS Screen for Compounds that Selectively Target Cancer Cells with p53 Mutations: Cytotoxicity of p53ts Cells at the Nonpermissive Temperature; AID 902, 2007; Potency, µM (doses to about 46.1 µM), without a hit: at the top dose activity change, negative = cell killing, most hits filed as cytotoxic; actives 1.5% (n = 130,000); H1299-p53A138V viability at 39C, ATP luminescence, 24 h; also: nearly all actives have a fitted effect of over 55% in size
p53ts 32C tox: qHTS Screen for Compounds that Selectively Target Cancer Cells with p53 Mutations: Cytotoxicity of p53ts Cells at the Permissive Temperature; H1299-p53A138V at 32C, ATP luminescence viability, 24 h; Potency, µM (doses to about 46.1 µM), for the others: top-dose activity change, negative = cytotoxicity, actives largely listed as cytotoxic; actives 0.93% (n = 130,000);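 also: 0% = DMSO and -100% = full killing by reference compound; nearly all actives have a fitted effect of over 55% in size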
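H1299-p53 A138V cells (temperature-sensitive p53) exposed 24 h to up to 46 uM compound at 32C, where p53 is wild-type in conformation. Viability read as ATP luminescence and normalised to DMSO and 100 uM tamoxifen. AC50 fitted with the Hill equation.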
Active calls of the source: *; ? = inconclusive; nt = not tested or not shown; [ ] = dose if it differs, or a comment. An excerpt weighted towards active compounds, which were near 4.4% of everything screened. Unless noted, calls follow the shape of the dose curve; as a rule, active = well fitted curve in the direction sought with a large enough effect; inconclusive = small, poorly fitted or top-dose-only effect, or another doubt; inactive = no such curve, though single readings can be large; an effect the other way counts as inactive or inconclusive. Unless noted, % is scaled to controls: 0 for no effect and ±100 for the full control effect; potency is read from the fitted curve at half-maximal effect.

SMILES	ALOX12 inhib	HPGD inh	p53ts 39C kill	p53ts 32C tox
CC(C)(C)c1ccc(-c2nnc3sc(-c4ccccn4)nn23)cc1	7%	28µM*	-9%	-12%
O=C(O)CSc1cc(-c2ccccc2)nc2ccccc12	-5%[11.4 µM]	3%	-6%[9.22 µM]	-8%[9.22 µM]
S=c1[nH]nc(-c2cc(-c3ccco3)[nH]n2)n1-c1ccccc1Cl	?	32µM*	nt	nt
CCOC(=O)c1sc(NC(=O)c2cc(-c3ccc(F)cc3)on2)c(C(=O)OCC)c1C	nt	nt	21%	3%
Cc1cc(=O)n2nc(N3CCC(C(=O)Nc4ccc(Br)cc4F)CC3)sc2n1	nt	nt	-13%	-1%
COc1ccccc1CNS(=O)(=O)c1c(C)nc2sc(C)cn2c1=O	nt	nt	-11%	-7%
O=C(NNC(=S)Nc1ccc(F)cc1)C1CC1c1ccc(Cl)cc1 (stereo unspecified)	-13%	16µM*	nt	nt
O=[N+]([O-])c1ccc2c(N=Nc3ccc4ccccc4c3O)c(O)cc(S(=O)(=O)O)c2c1	?	2.8µM*	-12%[9.22 µM]	-6%[9.22 µM]
O=C1NCCCC2c3c(cc(Br)c(O)c3Br)OC12N1CCOCC1 (stereo unspecified)	-5%	32µM*	9%	9%
CC(C)(C)c1ccc(C(=O)NCC(c2ccco2)S(=O)(=O)c2ccccc2)cc1 (stereo unspecified)	nt	nt	-14%	11%
Cc1ccc(O)c(-c2cc(C(F)(F)C(F)F)[nH]n2)c1	-20%	16µM*	5%	5%
Cc1ccc(C)c(C(=O)CSc2n[nH]c(C(C)C)n2)c1	-2%	16µM*	-1%	10%
CSc1cccc(NC(=O)COc2ccccc2)c1	2%	18µM*	2%	-5%
O=C(c1cnn2c(C(F)(F)F)cc(-c3ccc4c(c3)OCO4)nc12)N1CCCC1	-4%	4.5µM*	-5%	3%
Cc1ccccc1S(=O)(=O)Cc1ccc(C(=O)N2CCN(c3cccc(C)c3C)CC2)o1	2%	-8%	13µM*	?
CC1CCN(C(=O)C(Cc2ccccc2)n2cccc2)CC1 (stereo unspecified)	-5%	28µM*	12%	6%
CCCCNC(=O)CSc1nc2n[nH]c(C)c2c(=N)n1-c1ccccc1CC	nt	nt	37%	12%
CCc1ccccc1NC(=O)CSc1nc2c(oc3ccccc32)c(=O)n1-c1ccccc1	nt	nt	-7%	5%
CCOc1ccc(CNC(=O)CSc2nnc(C)c3c(C)n(-c4ccccc4)nc23)cc1	nt	nt	25µM*	2%
S=C(c1ccc(-c2cc(Cl)ccc2Cl)o1)N1CCCCC1	-4%	7.9µM*	nt	nt
Cc1ccc(NC(=O)Cn2c(C)cc(C)c(C#N)c2=O)cc1	nt	nt	-18%	3%
CCOC(=O)c1sc(NC(=O)CSc2nc3c(cc2C#N)CCCCC3)c(C#N)c1C	0%	?	nt	nt
CCOC(=O)c1cnc(SC)nc1Sc1cc(Cl)ccc1Cl	-4%	7.1µM*	nt	nt
Cc1ccc(CNC(=O)c2cc3ccc4cccnc4c3[nH]2)cc1	nt	nt	-21%	-2%
Cc1nn(-c2ccccc2)c(Cl)c1/C=C1/C(=N)N2N=C(C(C)C)SC2=NC1=O	-1%	22µM*	nt	nt
SMILES	ALOX12 inhib	HPGD inh	p53ts 39C kill	p53ts 32C tox
Cc1nc2nc(SCC(=O)NCCc3ccc(Cl)cc3)nn2c(C)c1Cc1ccccc1	nt	nt	-3%	4%
CCOC(=O)c1c(-c2ccc(C)cc2)csc1NC(=O)c1cc(-c2ccc(Cl)cc2)on1	nt	nt	23%	3%
Cc1ccc(Cn2nnc3c(=O)[nH]c(C4CCN(S(=O)(=O)c5ccc(F)cc5)CC4)nc32)cc1	-13%	-16%	16%	25%
Cc1cc(C)c(-c2n[nH]c3c2C(c2ccccc2F)N(Cc2ccco2)C3=O)c(O)c1 (stereo unspecified)	nt	nt	16µM*	-23%
Cc1cc(O)c(C(=O)c2ccccc2C(=O)O)cc1C	-5%	-13%	1%	-4%
Cc1ccc(CNC(=O)CSc2nc3ccsc3c(=O)n2-c2ccc(C(=O)O)cc2)cc1	nt	nt	-12%	-1%
Cc1noc(NS(=O)(=O)c2ccc(NC(=O)COc3ccccc3Br)cc2)c1C	nt	nt	-2%	-7%
O=C(Cc1ccccc1F)N1CCC(c2nc3c(nnn3Cc3cccc(Cl)c3)c(=O)[nH]2)CC1	nt	nt	?	25%
Cc1cccc(NC(=S)NCCC(c2ccccc2)c2ccccc2)c1	?	-9%	nt	nt
CCCCc1nn2c(=O)cc(COC(=O)c3cccs3)nc2s1	nt	nt	-12%	-3%
CCc1ccc(C2C(C#N)=C(N)SC(N)=C2C#N)s1	?	28µM*	-5%	-5%
COc1ccc(N2C(=O)C(Cl)=C(Nc3ccccc3O)C2=O)cc1	-13%	14µM*	nt	nt
O=C(CSc1nnc(-c2cccs2)o1)N1CCCCC1	-1%	25µM*	-15%	-19%
O=C(Nc1ccc2nc(SCC(=O)N3CCCC3)sc2c1)c1ccccc1	nt	nt	3%	-2%
CCOC(=O)c1sc(NC(=O)CSc2nnc(Cc3ccccc3)o2)c(C#N)c1C	-17%	2µM*	2%	-4%
O=C(N/N=C/c1ccc2c(c1)OCO2)c1cc(-c2ccncc2)nc2ccccc12	-1%	28µM*	nt	nt
O=C1OC(c2ccccc2)c2ccccc21 (stereo unspecified)	-2%	-10%	nt	nt
CC(=O)Nc1nonc1NC(=O)c1ccc(F)cc1	-1%	-5%	nt	nt
COc1cccc(/C=C/C(=O)Nc2ccc3nc(N4CCN(C)CC4)cc(C)c3c2)c1OC	nt	nt	13µM*	?
c1ccc(-c2ccc(N3CC4(CCNCC4)C3)cc2)cc1	-3%	?	16µM*	20µM*
CCc1nonc1NC(=O)c1oc2ccccc2c1C	nt	nt	-9%	6%
Cc1ccc(/C=C/C(=O)Nc2nccs2)o1	-1%	25µM*	nt	nt
O=C(Nc1nc(-c2cc3ccccc3oc2=O)cs1)c1ccc(Br)o1	20µM*	?	nt	nt
CSc1ccccc1C(=O)NCCSc1ccccc1	1%	16µM*	nt	nt
COc1ccc(-c2cn3cc(C)ccc3n2)cc1OC	-7%	?	13µM*	10µM*
